Bioassay records: PubChem, several laboratories
RecA intein inh – Mtb RecA intein splicing inhibitors, primary screen, biochemical, fluorescence, HTS; Protein RecA (Mycobacterium tuberculosis (strain ATCC 25618 / H37Rv)), P9WHJ3; hit rate 0.75% among 290,000; cell-free RecA intein splicing; inhibition, % (test concentration not listed); in the data active = inhibition above about 30%
Mtb hypoxia rep – PubChem AID 1159583. hit rate 0.1% among 300,000. M. tuberculosis hypoxia-regulated fluorescent reporter, fluorescence. fluorescence inhibition, % (test concentration not listed); in the data active = fluorescence inhibition mostly above about 23%, no sharp cut-off; inactive = mostly below about 17%
CCHFV vOTU inh – CCHFV vOTU protease inhibitors, primary screen, biochemical, Pep-AMC substrate, fluorescence; Crimean-Congo hemorrhagic fever virus L polyprotein viral ovarian tumor (vOTU) protease …; inhibition, % at 11.5 µM; hit rate 0.55% among 370,000; AID 651958, 2012; in the data active = inhibition above about 30%
PfHsp40 rescue – rescue of yeast from PfHsp40 toxicity, primary screen, S. cerevisiae, ATP luminescence | S. cerevisiae expressing PfHsp40, growth rescue | growth rescue, % at 12.5 µM | hit rate 0.68% among 340,000 | AID 504582, 2011; in the data active = growth rescue above about 28%, passing the limit was not always enough;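 also: yeast W303a lacking pdr1 and pdr3 grown in galactose medium; growth measured after three days at 30 °C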
Mtb betalactam – beta-lactam sensitization of Mtb H37Rv, H37Rv. M. tuberculosis H37Rv growth with meropenem, percent inhibition. hit rate 0.27% among 330,000. inhibition, % at 25 µM. AID 434955, 2010; call rule not given here;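 also: growth measured after seven days incubation then overnight dye step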
A number is an active result; . = inactive; / = not tested or not shown. Hits are enriched below; roughly 1.7% of the tested compounds scored in any of these assays.

SMILES | RecA intein inh | Mtb hypoxia rep | CCHFV vOTU inh | PfHsp40 rescue | Mtb betalactam
CC(C)(C)c1ccc(/C=C2\SC(=O)N(CCNC(=O)c3cccc(S(=O)(=O)N4CCOCC4)c3)C2=O)cc1 | 30.9 | . | / | . | .
CC(=NNC(=S)Nc1ccc(C)cc1)c1ccccn1 | / | / | . | . | /
CC(=O)n1cc(C2C=C(C(=O)N3CCN(C)CC3)OC(OCc3ccc(CO)cc3)C2)c2ccccc21 (stereo unspecified) | / | . | / | / | /
c1ccc(-c2n[nH]c(-c3ccccc3)c2-c2nc3ccccc3[nH]2)cc1 | . | . | . | 30.0 | .
CC(=O)C1=C(O)C(=O)N(c2ccc(O)cc2)C1c1cccc([N+](=O)[O-])c1 (stereo unspecified) | . | . | . | . | .
O=C(Nc1nnc(-c2ccccc2)o1)c1ccc(Cl)cc1 | . | . | . | 251.6 | .
CN1CCc2nc(SCC(=O)Nc3ccc(F)cc3)c(C#N)cc2C1 | 33 | / | / | / | .
O=[N+]([O-])/C(C(=C(Cl)Cl)N1CCN(Cc2ccccc2)CC1)=C1\NCCN1Cc1ccc(Cl)nc1 | . | . | . | . | .
Cc1ccc(NC(=S)Nc2cccc3cnccc23)cc1C | / | . | . | 377 | .
N#C/C(=C\c1ccc(O)cc1)c1nc2ccccc2o1 | . | . | . | . | .
O=C(O)c1ccc2c(c1)C1C=CCC1C(c1cc3c(cc1Br)OCO3)N2 (stereo unspecified) | . | . | . | 65 | .
O=C1CCN(S(=O)(=O)c2ccc(Cl)cc2)N1 | / | . | . | . | .
CCC(=O)Nc1cc2c(C)cc(=O)oc2cc1C | . | / | . | 36 | .
CCCCCCN1C[C@H](n2cc(-c3ccc(F)cc3)nn2)[C@@H](O)C[C@@H]1c1ccccc1 | / | / | . | / | /
CCc1ccc(NC(=O)/C(C#N)=C\c2ccc(OC)c(C(=O)O)c2)cc1 | . | . | . | . | .
CCCCC(c1nnnn1Cc1ccco1)N1CCN(c2nc3ccccc3s2)CC1 (stereo unspecified) | / | / | . | 27 | .
CS/C(=C\[N+](=O)[O-])Nc1ccc(Cl)cc1 | 42 | / | . | . | .
O=C(NC(=S)Nc1ccc(CN2CCCCC2)cc1)c1ccco1 | . | . | . | 128 | .
CC(=NNC(=O)c1c(Cl)c(C)nn1C)c1cccc(NC(=O)COc2ccccc2)c1 | / | . | / | / | /
O=C(NCC(c1cccnc1)N1CCN(c2ccc(F)cc2)CC1)C1CCCCC1 (stereo unspecified) | . | . | . | 70 | .
COc1ccccc1CC(=O)Nc1ccc(S(=O)(=O)N2CC(C)CC(C)C2)cc1 (stereo unspecified) | / | . | . | . | .
OCC[C@@H]1C[C@@H](O)[C@H](O)[C@@]2(Cc3ccccc3CO2)O1 | . | / | . | 46 | .
COc1ccc(C=NNc2cc(C)nc3c(C)cccc23)cc1 | / | . | / | / | /
CCOC(=O)c1cc(CC)sc1N=CC1C(=O)CC(C)(C)CC1=O | / | . | / | / | /
O=C(N/N=C/c1ccc([N+](=O)[O-])s1)c1ccccc1 | . | / | . | 149.8 | .
SMILES | RecA intein inh | Mtb hypoxia rep | CCHFV vOTU inh | PfHsp40 rescue | Mtb betalactam
O=C(N/N=C/c1c(O)n(-c2ccccc2Cl)c(=O)c2ccccc12)c1cccnc1 | . | . | . | 97.9 | /
COc1ccc(Cc2c3cc(OC)c(OC)cc3cc[n+]2C)cc1OC | . | / | / | . | .
CC1Oc2cc3oc4c(O)c(O)ccc4c(=O)c3c(O)c2C1(C)C (stereo unspecified) | / | / | / | 335 | .
COC(=O)C1C(c2ccccc2)NC(=O)N(CCc2cc(OC)c(OC)c(OC)c2)C1C (stereo unspecified) | / | . | / | / | /
Cc1ccc(C=C2C(Cl)=C(Cl)C(Cl)=C2Cl)cc1 | 31.0 | . | / | / | .
CCOC(=O)C1=C(C)N(c2ccc(OC)cc2)C(=O)/C1=C\c1ccc(O)c(OCC)c1 | . | / | . | . | .
Cc1nn(CCc2nn[nH]n2)c2nc(-c3ccc(C4CCCCC4)cc3)cc(C(F)(F)F)c12 | 34 | . | . | . | /
Cc1cc(-n2ccnc2)n2c(nc3ccccc32)c1C#N | . | . | . | 38 | .
CCOC(=O)CSc1nc2sc3c(c2c(=O)n1C1CCCCC1)CCN(C)C3 | 34 | . | . | . | .
COc1ccc(C2C(C#N)=C(N)OC3=C2C(=O)CC(C)(C)C3)cc1Cn1nc(C)c([N+](=O)[O-])c1C (stereo unspecified) | . | . | . | . | .
Nc1nn2cc(-c3ccc(Br)cc3)nc2c2ccccc12 | . | / | . | 91 | .
